An excerpt weighted towards active compounds, which were near 2.4% of everything screened.
FEN1 inh: human FEN1 inhibition; P39748; Recombinant FEN1 flap cleavage, fluorescence, 15 min; Potency, µM (top dose mostly 114 µM), actives largely listed as inhibitors; 390,000 tested, 0.35% active; AID 588795; also: nearly all actives have a fitted effect of over 65% in size
Target sequence (P39748 whole entry, looked up): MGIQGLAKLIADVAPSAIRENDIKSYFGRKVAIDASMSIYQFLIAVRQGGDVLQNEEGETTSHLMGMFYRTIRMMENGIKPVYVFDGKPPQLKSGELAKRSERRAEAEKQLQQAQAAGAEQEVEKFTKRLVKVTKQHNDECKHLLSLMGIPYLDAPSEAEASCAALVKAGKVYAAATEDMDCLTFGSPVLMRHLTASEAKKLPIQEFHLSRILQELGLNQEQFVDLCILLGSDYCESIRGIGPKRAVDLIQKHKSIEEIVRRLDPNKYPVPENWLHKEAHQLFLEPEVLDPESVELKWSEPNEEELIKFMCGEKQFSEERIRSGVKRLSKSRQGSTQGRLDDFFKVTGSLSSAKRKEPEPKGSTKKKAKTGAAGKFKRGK
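Enzyme 10 nM, 15 min RT preincubation with compound; start with substrate 50 nM final; reads at 0 and 15 min; qHTS titration, four-parameter Hill fit.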
Pol eta inh: inhibitors of human DNA polymerase eta | Q9Y253 | Potency, µM (top dose mostly 114 µM), most hits filed as inhibitors | recombinant Pol eta, fluorescent DNA replication assay | 390,000 tested, 1.2% active
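Fluorescent replication assay: 50 nM final substrate added after a 15 min room-temperature compound preincubation with 10 nM enzyme. Signal taken at 0 min and again at 10 min.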
WRN inhibitor: WRN helicase (human) inhibition; Q14191; WRN helicase unwinding, fluorescent forked duplex, kinetic; Potency, µM (series often up to 114 µM), most hits filed as inhibitors; 360,000 tested, 0.46% active; also: nearly all actives have a fitted effect of over 55% in size
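Kinetic fluorescence helicase assay: unwinding of a quenched forked DNA duplex (100 nM final) with 2 mM ATP final raises red fluorescence (525/598 nm). Compounds sat 15 min at room temperature with 20 nM WRN beforehand.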
POLI inh: blocks human DNA polymerase iota activity; Q9UNA4; Pol iota fluorescent replication assay, 10 min; Potency, µM (series often up to 115 µM), actives largely listed as inhibitors; 390,000 tested, 1% active
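Fluorescent replication assay read twice, at 0 min and 10 min after adding 50 nM (final) substrate. Enzyme (10 nM) and compounds were first incubated 15 min at room temperature; enzyme-free buffer wells were negative controls.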
Pol kappa inh: inhibitors of human DNA polymerase kappa; Q9UBT6; purified Pol kappa, fluorescent DNA synthesis assay, 10 min; Potency, µM (series often up to 107 µM), actives largely listed as inhibitors; 400,000 tested, 0.53% active
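Activity was followed as the change in fluorescence between reads at 0 and 10 min after starting the reaction with 50 nM substrate. Beforehand, 10 nM polymerase had been preincubated with compound for 15 min at room temperature.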
POLB inh: blocks human DNA polymerase beta activity; Pol beta primer extension/strand displacement, fluorescence kinetic; 340,000 tested, 1.3% active; Potency, µM (series often up to 114 µM), actives largely listed as inhibitors
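Enzyme-only controls used 10 nM Pol beta; buffer lacking enzyme served as negative control. Compound preincubated 15 min, then 50 nM substrate added; 0 and 10 min reads at room temperature.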
Large screens that a line does not name were inactive. Calls follow the shape of the dose curve; as a rule, active = well fitted curve in the direction sought with a large enough effect; inconclusive = small, poorly fitted or top-dose-only effect, or another doubt; inactive = no such curve, though single readings can be large; an effect the other way counts as inactive or inconclusive.

COc1ccc(NC(=O)C2=C(C)Nc3nc(SCc4ccccc4C)nn3C2c2ccc(Br)cc2)cc1 (centres undefined)	none (no result: WRN inhibitor)
O=c1[nH]cc(N=Cc2cc(Cl)cc(Cl)c2O)c(=O)[nH]1	FEN1 inh inconclusive, POLI inh inconclusive, Pol kappa inh inconclusive
COc1ccc(CNC(=O)c2cc3c(s2)-c2c(C)cccc2OC3)cc1	POLI inh inconclusive, POLB inh 14.1µM (no result: WRN inhibitor)
COc1ccccc1OC(C)C(=O)Nc1cccc(-c2nc3ccccc3o2)c1 (centres undefined)	FEN1 inh inconclusive, Pol eta inh inconclusive, POLI inh 89µM, Pol kappa inh inconclusive, POLB inh 50µM (no result: WRN inhibitor)
COc1ccc2c(C)nc(N/C(N)=N/S(=O)(=O)c3ccc(C)cc3)nc2c1	POLI inh 89.1µM
CN(C)/C=C/C(=O)/C=C/c1cn(-c2ncc(C(F)(F)F)cc2Cl)c2ccccc12	POLB inh 25µM
O=C(c1cccc(S(=O)(=O)N2CCCCC2)c1)N1CCCCC1	none
CC1CCN(S(=O)(=O)c2ccc(NC(=O)Cn3nnc(-c4ccccc4)n3)cc2)CC1	POLI inh inconclusive, POLB inh 40µM
COc1ccc2nc(SCC(=O)Nc3ccc(S(=O)(=O)N4CCCC4)cc3)c(C#N)cc2c1	none
c1ccc2c(c1)nc1n2CCS1	Pol kappa inh 89µM
CCSc1nnc2c(n1)OC(c1cc(OC)c(OC)c(OC)c1)Nc1ccccc1-2 (centres undefined)	none (no result: WRN inhibitor)
COc1ccc(Cc2nnc(SCC(=O)Nc3cc(Cl)ccc3OC)[nH]c2=O)cc1	none (no result: POLB inh)
CCCCNC(=O)CSc1nnc(Cc2ccc(Cl)c(Cl)c2)c(=O)[nH]1	POLI inh inconclusive, Pol kappa inh 89.1µM
CCN1/C(=C/C=C/c2oc3ccc4ccccc4c3[n+]2CC)Oc2ccc3ccccc3c21	FEN1 inh inconclusive, Pol eta inh 31.6µM, WRN inhibitor inconclusive, POLI inh 79.4µM, Pol kappa inh 44.7µM, POLB inh 6.31µM
Cc1cccc(-n2nc3c(c2NC(=O)c2ccco2)CSC3)c1C	FEN1 inh inconclusive, Pol eta inh 13µM, WRN inhibitor 45µM, POLI inh 14µM, Pol kappa inh 28µM, POLB inh inconclusive
O=C1c2ccccc2-c2n[nH]c3cccc1c23	FEN1 inh inconclusive, Pol eta inh inconclusive, POLI inh inconclusive, Pol kappa inh inconclusive, POLB inh 32µM
O=C(Nc1ccc2oc(-c3ccncc3)nc2c1)c1ccc([N+](=O)[O-])o1	Pol eta inh inconclusive, POLI inh inconclusive, POLB inh inconclusive
Cc1c(C(=O)NCC2COc3ccccc3O2)oc2ccc(S(=O)(=O)N3CCOCC3)cc12 (centres undefined)	none
COc1cccc(NC(=O)CSc2nnc(CNC(=O)c3ccco3)n2C)c1	none (no result: POLB inh)
Cc1ccccc1Nc1nc(CSc2nnc(-c3ccoc3C)n2C)cs1	none
CC(C)N1CCN(Cc2cccc(-c3ccco3)c2)CC1CCO (centres undefined)	POLB inh 10µM
CCOC(=O)COc1ccc(/C=C(\C#N)c2nc3ccc(C)cc3[nH]2)cc1OC	Pol eta inh 79µM, POLI inh inconclusive, Pol kappa inh inconclusive, POLB inh 11µM (no result: WRN inhibitor)
CCCCc1nn2c(=O)cc(COC(=O)c3cccc(Cl)c3)nc2s1	none (no result: WRN inhibitor)
CCOC(=O)N1CCN(C(=O)c2cnsn2)CC1	none
Cc1cc(C)cc(NC(=O)Cn2c(-c3cncs3)nc3ccccc32)c1	POLI inh 89µM, POLB inh inconclusive (no result: Pol eta inh, WRN inhibitor)
O=C(Nc1ccc(N2CCOCC2)cc1)Nc1ccc2nc(-c3ccco3)c(-c3ccco3)nc2c1	POLB inh 5µM
Cc1cc(=O)oc2cc(OCC(=O)Nc3ccc(O)c(C(=O)O)c3)ccc12	Pol eta inh inconclusive, POLI inh inconclusive, POLB inh inconclusive (no result: WRN inhibitor)
CC(=O)NCCn1c(SCC(=O)NCCC(C)C)nc2ccccc2c1=O	Pol kappa inh 22µM
O=C(COC(=O)c1ccc(Cl)nc1)Nc1ncc(Cl)cc1Cl	Pol eta inh 35µM, POLB inh inconclusive
CC1OC2(C)OC(=N)C1(C#N)C(C#N)(C#N)C2c1ccccc1 (centres undefined)	Pol eta inh inconclusive
Fc1ccc(-c2[nH]ncc2-c2nnnn2-c2ccccc2)c(F)c1	none
Cc1ccc(C(=O)C2C(=O)c3ccccc3C2=O)cc1	none
Cc1ccc2cc3c(N)c4c(C)ccc(C)c4nc3nc2c1	Pol eta inh inconclusive, POLI inh inconclusive, POLB inh 25.1µM
CCOC(=O)Nc1sc(C)nc1-c1ccccc1	none
CCOC(=O)c1c(C)[nH]c(C(=O)COC(=O)CNC(=O)c2ccc(Cl)cc2)c1C	none
CCn1c2ccccc2c2cc(Nc3cc(C)nc4ncnn34)ccc21	FEN1 inh inconclusive, POLB inh inconclusive
CC(C)c1ccc(/C=C2\SC(=O)N(CC(=O)NC3CCS(=O)(=O)C3)C2=O)cc1 (centres undefined)	Pol eta inh 50.1µM, POLI inh 15.8µM, POLB inh inconclusive
CCOC(=O)c1c(NS(=O)(=O)Cc2ccccc2)sc2c1CCCC2	none
Cc1nc(NC(=O)CCl)sc1C(=O)N(C)C	none
COCc1c(C(=O)OCC(=O)c2ccc[nH]2)oc2ccccc12	none (no result: POLB inh)
COc1ccc2nc(-c3ccccc3)cc(C(=O)OCC(=O)N3CC(C)OC(C)C3)c2c1 (centres undefined)	FEN1 inh inconclusive, Pol eta inh 79µM, POLI inh inconclusive (no result: POLB inh)
Cn1c(-c2ccc3nc(N)sc3c2)nc2cc(N)ccc21	FEN1 inh 56µM, Pol eta inh inconclusive, WRN inhibitor inconclusive, POLI inh 32µM, Pol kappa inh 71µM, POLB inh 20µM
CC(=O)c1ccc(OCc2cn(CC(=O)c3ccc(O)cc3)nn2)c(C)c1	none (no result: FEN1 inh, POLI inh, Pol kappa inh, POLB inh)
O=C(c1ccc2c(c1)OCCO2)N1CCN(S(=O)(=O)c2c(F)cccc2F)CC1	none (no result: WRN inhibitor, POLB inh)
CSC[C@H](NC(=O)Cc1c(C)c2cc3c(C)c(C)oc3cc2oc1=O)C(=O)N[C@@H](Cc1ccccc1)C(=O)O	none
Cc1cccc(-c2nc(SCCCOc3ccc(Cl)c(C)c3)n3[nH]c(=O)cc3n2)c1	none (no result: WRN inhibitor)
COc1ccc(NC(=O)c2c(Cl)n(C)c3ccccc23)cc1	Pol eta inh inconclusive
